Data reported in article PMC2807882, “Conservation of DNA-binding specificity and oligomerisation properties within the p53 family”.

Legend:
Assay in all cases: fluorescence anisotropy competition titration; 25 mM sodium phosphate (purification buffer pH 7.2), 225 mM NaCl, 10% v/v glycerol, 5 mM DTT, 0.2 mg/mL BSA, 22 C; low values mean tight binding
Details in all cases: protein: recombinant; tags: N-terminal 6xHis-lipoyl-TEV tag, cleaved; chain copies: 4; dsDNA, one strand shown
Dmp53 = molecular target: T1, Dmp53 (Drosophila melanogaster, UniProt Q9N6D8 1-385)
T1 sequence: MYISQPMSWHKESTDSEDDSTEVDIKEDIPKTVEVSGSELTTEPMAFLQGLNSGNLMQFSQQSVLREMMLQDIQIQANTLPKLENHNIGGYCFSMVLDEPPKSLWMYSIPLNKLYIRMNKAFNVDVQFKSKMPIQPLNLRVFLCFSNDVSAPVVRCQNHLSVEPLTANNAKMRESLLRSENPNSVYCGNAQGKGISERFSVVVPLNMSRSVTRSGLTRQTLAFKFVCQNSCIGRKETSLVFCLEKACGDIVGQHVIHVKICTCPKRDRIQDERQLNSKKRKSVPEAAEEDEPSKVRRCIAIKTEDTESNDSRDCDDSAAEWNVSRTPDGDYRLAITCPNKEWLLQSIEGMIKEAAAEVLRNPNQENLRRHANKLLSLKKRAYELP

Hsp53 = Hsp53 (Homo sapiens, UniProt P04637 1-393)
Chain of Hsp53 (P04637 whole entry): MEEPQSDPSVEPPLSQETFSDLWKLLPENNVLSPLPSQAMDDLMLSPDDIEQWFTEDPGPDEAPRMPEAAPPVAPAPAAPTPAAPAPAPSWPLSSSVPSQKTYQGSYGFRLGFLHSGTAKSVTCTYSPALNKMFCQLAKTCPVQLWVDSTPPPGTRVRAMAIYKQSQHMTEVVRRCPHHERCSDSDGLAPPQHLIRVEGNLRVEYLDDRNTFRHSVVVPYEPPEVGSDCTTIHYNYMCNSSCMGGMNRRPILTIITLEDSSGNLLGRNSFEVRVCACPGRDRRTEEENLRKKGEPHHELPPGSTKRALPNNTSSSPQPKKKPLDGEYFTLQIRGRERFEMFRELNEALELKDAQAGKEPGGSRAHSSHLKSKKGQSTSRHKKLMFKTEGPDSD

Xlp53 = Xlp53 (Xenopus laevis, UniProt Q7T1D0 1-362)
Chain of Xlp53 (Q7T1D0 entry or part of it): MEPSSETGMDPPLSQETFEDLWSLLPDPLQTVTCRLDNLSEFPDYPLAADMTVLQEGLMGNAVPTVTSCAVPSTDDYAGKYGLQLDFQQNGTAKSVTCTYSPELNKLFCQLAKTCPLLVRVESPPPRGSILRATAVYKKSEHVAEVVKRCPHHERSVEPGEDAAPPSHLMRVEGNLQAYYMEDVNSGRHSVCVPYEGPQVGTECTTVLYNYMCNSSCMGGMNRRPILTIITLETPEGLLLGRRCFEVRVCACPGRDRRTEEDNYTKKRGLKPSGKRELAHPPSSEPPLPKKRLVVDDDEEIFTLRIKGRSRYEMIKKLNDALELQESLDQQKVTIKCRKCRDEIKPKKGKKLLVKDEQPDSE

ΔNp63α = molecular target: T2, ΔNp63α (Homo sapiens, UniProt Q9H3D4-2 1-586)
T2 sequence: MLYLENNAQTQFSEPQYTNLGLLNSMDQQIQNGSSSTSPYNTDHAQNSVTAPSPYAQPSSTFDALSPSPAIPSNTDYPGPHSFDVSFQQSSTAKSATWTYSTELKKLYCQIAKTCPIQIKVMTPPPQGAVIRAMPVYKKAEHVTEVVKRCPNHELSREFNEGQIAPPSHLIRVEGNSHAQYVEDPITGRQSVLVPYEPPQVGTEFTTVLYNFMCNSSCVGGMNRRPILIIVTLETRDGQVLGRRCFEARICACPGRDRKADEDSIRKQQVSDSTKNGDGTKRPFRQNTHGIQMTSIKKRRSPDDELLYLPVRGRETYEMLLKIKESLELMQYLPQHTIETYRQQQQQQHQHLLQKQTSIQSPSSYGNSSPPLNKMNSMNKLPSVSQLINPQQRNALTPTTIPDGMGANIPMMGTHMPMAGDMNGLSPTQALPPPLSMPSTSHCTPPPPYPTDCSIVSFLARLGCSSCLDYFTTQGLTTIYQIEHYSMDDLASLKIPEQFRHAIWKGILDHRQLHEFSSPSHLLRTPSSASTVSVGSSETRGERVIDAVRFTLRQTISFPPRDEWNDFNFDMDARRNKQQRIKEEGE

ΔNp63β = molecular target: T3, ΔNp63β (Homo sapiens, UniProt Q9H3D4-4 1-461)
T3 sequence: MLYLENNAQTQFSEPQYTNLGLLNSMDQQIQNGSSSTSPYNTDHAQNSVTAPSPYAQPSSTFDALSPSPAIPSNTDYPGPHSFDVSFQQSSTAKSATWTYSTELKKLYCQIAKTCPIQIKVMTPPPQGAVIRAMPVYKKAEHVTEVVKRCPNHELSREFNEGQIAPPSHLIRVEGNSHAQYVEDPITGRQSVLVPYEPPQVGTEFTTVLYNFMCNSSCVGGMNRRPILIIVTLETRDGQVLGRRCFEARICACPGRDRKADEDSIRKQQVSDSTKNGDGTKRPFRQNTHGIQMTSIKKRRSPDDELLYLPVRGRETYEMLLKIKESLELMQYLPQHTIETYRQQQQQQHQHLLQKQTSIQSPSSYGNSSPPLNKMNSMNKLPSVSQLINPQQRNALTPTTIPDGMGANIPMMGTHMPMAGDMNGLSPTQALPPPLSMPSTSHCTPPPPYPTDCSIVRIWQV

ΔNp63γ = molecular target: T4, ΔNp63γ (Homo sapiens, UniProt Q9H3D4-6 1-393)
T4 sequence: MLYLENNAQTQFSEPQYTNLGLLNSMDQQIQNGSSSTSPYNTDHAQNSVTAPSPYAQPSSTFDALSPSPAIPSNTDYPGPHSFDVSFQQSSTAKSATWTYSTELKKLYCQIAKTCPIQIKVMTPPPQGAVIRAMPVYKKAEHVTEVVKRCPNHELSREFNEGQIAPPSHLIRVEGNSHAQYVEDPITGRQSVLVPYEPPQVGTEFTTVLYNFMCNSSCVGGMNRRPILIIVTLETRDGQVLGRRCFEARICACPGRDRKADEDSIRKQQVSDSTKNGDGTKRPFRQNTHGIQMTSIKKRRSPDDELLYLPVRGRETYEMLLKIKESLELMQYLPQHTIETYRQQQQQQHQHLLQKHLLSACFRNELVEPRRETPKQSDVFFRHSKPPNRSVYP

ΔNp73β = molecular target: T5, ΔNp73β (Homo sapiens, UniProt O15350-9 1-450)
T5 sequence: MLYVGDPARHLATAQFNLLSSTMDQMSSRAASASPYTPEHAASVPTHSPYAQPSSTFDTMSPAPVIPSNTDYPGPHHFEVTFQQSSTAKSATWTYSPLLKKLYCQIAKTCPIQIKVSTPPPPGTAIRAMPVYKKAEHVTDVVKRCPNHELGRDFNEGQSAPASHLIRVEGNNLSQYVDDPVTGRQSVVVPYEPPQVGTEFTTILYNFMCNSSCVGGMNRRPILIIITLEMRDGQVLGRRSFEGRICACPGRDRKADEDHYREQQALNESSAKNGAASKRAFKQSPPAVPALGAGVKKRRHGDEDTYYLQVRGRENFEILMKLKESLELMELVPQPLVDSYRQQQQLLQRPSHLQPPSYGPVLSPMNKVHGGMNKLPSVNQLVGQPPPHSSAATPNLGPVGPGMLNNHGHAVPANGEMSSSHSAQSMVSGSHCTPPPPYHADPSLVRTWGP

p73CT = molecular target: T6, p73CT (Homo sapiens, UniProt O15350 104-383)
T6 sequence: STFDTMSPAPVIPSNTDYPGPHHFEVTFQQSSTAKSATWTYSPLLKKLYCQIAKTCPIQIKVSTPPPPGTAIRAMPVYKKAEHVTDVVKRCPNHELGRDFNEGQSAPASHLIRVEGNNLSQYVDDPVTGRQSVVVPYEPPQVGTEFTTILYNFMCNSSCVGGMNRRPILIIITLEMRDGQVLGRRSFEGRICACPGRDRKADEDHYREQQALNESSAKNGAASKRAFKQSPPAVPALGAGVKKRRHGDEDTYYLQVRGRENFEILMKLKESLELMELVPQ

Drp53 = molecular target: T7, Drp53 (Danio rerio, UniProt P79734 1-373)
T7 sequence: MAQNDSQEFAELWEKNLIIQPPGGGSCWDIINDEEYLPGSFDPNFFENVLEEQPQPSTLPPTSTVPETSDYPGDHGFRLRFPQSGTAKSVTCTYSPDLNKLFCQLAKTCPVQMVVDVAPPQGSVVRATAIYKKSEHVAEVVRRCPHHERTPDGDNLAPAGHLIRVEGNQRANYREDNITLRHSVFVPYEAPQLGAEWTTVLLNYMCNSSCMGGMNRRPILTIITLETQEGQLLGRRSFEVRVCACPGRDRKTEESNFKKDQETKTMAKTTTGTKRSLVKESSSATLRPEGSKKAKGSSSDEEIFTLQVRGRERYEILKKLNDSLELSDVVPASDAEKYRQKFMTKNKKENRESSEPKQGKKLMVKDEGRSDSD

Mmp53 = Mmp53 (Mus musculus, UniProt P02340 1-390)
Chain of Mmp53 (P02340 whole entry): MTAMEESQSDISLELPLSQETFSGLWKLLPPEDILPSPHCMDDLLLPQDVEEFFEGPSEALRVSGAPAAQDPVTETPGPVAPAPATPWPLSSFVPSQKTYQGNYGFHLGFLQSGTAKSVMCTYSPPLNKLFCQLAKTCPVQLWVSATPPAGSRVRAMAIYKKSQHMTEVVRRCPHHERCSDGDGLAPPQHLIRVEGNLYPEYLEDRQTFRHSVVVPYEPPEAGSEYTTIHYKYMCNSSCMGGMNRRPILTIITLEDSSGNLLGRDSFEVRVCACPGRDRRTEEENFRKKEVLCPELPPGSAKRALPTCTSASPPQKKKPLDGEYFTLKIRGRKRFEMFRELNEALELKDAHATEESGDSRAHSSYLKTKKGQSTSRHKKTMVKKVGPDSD

| Sequence | binding signal (Dmp53) | binding signal (Hsp53) | binding signal (Xlp53) | binding signal (ΔNp63α) | binding signal (ΔNp63β) | binding signal (ΔNp63γ) | binding signal (ΔNp73β) | binding signal (p73CT) | binding signal (Drp53) | binding signal (Mmp53) |
| --- | --- | --- | --- | --- | --- | --- | --- | --- | --- | --- |
| CGCGGACATGGCCGGACATGTCCCGC | 0.93 delta log10 Kd | 0.73 delta log10 Kd | 0.89 delta log10 Kd | 0.85 delta log10 Kd | 1.06 delta log10 Kd | 1.21 delta log10 Kd | 1.18 delta log10 Kd | 1 delta log10 Kd | – | – |
| CGCGGACAGGTCCGGACATGTCCCGC | 0.35 delta log10 Kd | 0.36 delta log10 Kd | 0.41 delta log10 Kd | 0.17 delta log10 Kd | 0.43 delta log10 Kd | 0.43 delta log10 Kd | 0.49 delta log10 Kd | 0.41 delta log10 Kd | 0.65 delta log10 Kd | 0.4 delta log10 Kd |
| CGCGGACCTGTCCGGACATGTCCCGC | 0.54 delta log10 Kd | 0.45 delta log10 Kd | 0.48 delta log10 Kd | 0.3 delta log10 Kd | 0.57 delta log10 Kd | 0.58 delta log10 Kd | 0.64 delta log10 Kd | 0.56 delta log10 Kd | 0.77 delta log10 Kd | 0.4 delta log10 Kd |
| CGCCGACATGTCCGGACATGTCCCGC | 0.03 delta log10 Kd | 0.17 delta log10 Kd | 0.1 delta log10 Kd | 0.04 delta log10 Kd | 0.07 delta log10 Kd | 0.09 delta log10 Kd | 0 delta log10 Kd | 0.06 delta log10 Kd | 0.15 delta log10 Kd | 0.15 delta log10 Kd |
| CGCGGACACGTCCGGACATGTCCCGC | 0.25 delta log10 Kd | 0.53 delta log10 Kd | 0.7 delta log10 Kd | 0.25 delta log10 Kd | 0.57 delta log10 Kd | 0.52 delta log10 Kd | 0.62 delta log10 Kd | 0.58 delta log10 Kd | 0.65 delta log10 Kd | 0.36 delta log10 Kd |
| CGCGGACATATCCGGACATGTCCCGC | 0.98 delta log10 Kd | 0.83 delta log10 Kd | 1.01 delta log10 Kd | 0.92 delta log10 Kd | 1.2 delta log10 Kd | 1.31 delta log10 Kd | 1.32 delta log10 Kd | 1.44 delta log10 Kd | 1.14 delta log10 Kd | 0.63 delta log10 Kd |
| CGCGGACATGTCTGGACATGTCCCGC | 0.03 delta log10 Kd | 0.13 delta log10 Kd | 0.07 delta log10 Kd | 0.04 delta log10 Kd | 0.05 delta log10 Kd | 0.05 delta log10 Kd | 0 delta log10 Kd | 0.08 delta log10 Kd | 0.02 delta log10 Kd | 0.11 delta log10 Kd |
